An excerpt weighted towards active compounds, which were near 19% of everything screened.
DT40 TDP1 CPT = DT40-hTDP1 cell growth loss with CPT. chicken DT40 Tdp1-/-;hTDP1 cells + 20 nM CPT, ATP luminescence, 48 h. Potency, µM (top dose mostly 46.2 µM), for inactives: top-dose activity change, negative = growth inhibition, most hits filed as inhibitors. hit rate 12% among 420,000. AID 686979; also: potency is read from the fitted curve at half-maximal effect; nearly all actives have a fitted effect of over 55% in size
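Chicken DT40 Tdp1-/- cells stably complemented with human TDP1 were seeded at 400 cells/well in medium containing 20 nM camptothecin, exposed to pin-transferred compounds, and grown at 37 °C for at least 48 hr. Viability was read as ATP luminescence.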
HT1080 IDH1KD tx = toxicity to HT-1080 IDH1 knockdown cells (counter line); Potency, µM (doses to about 46.1 µM), for inactives: at the highest dose activity, negative = toxicity, hits mostly cytotoxic; HT-1080 IDH1 knockdown viability, ATP luminescence, 48 h; hit rate 2% among 360,000;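 also: potency is read from the fitted curve at half-maximal effect; 0% = DMSO wells and -100% = cell-free medium wells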
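In this qHTS, HT-1080 cells depleted of IDH1 are exposed for 48 h at 37 °C to compound titrations. Toxicity is scored from CellTiter-Glo luminescence, with DMSO as full viability and medium alone as none.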
TDP1 cell noCPT = qHTS for Inhibitors of human tyrosyl-DNA phosphodiesterase 1 (TDP1): qHTS in cells in absence of CPT; DT40 Tdp1-/- hTDP1 cells, no CPT, ATP luminescence, 48 h; Potency, µM (series often up to 46.2 µM), inactives show at the top dose activity change, negative = growth inhibition, actives largely listed as inhibitors; hit rate 15% among 420,000; AID 686978, 2013; also: potency is read from the fitted curve at half-maximal effect; nearly all actives have a fitted effect of over 55% in size
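Readout: luminescence from CellTiter-Glo after 30 min in the dark at RT. Cells: DT40 Tdp1-/- with stable hTDP1, 400/well. Exposure: compounds alone, ≥48 hr, 37 °C.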
uPA generation = inhibitors of cell surface uPA generation; cell surface uPA generation assay, qHTS; Potency, µM (top dose mostly 38.3 µM), inactives show at the highest dose activity change, negative = inhibition, actives largely listed as inhibitors; hit rate 0.31% among 330,000; AID 540303; active = well fitted inhibition curve with a large enough effect; inconclusive = small, poorly fitted or top-dose-only effect; inactive = no such curve, though single readings can be large or run the other way; tested in mouse RAW 264.7 cells; also: potency is read from the fitted curve at half-maximal effect; nearly all actives have a fitted effect of over 55% in size
HT1080NT lethal = kills 2HG-producing HT-1080-NT fibrosarcoma cells; hit rate 1.6% among 360,000; HT-1080-NT fibrosarcoma viability, CellTiter-Glo ATP luminescence, 48 h; AID 686970; Potency, µM (highest dose often 46.1 µM), for the others: at the top dose activity, negative = less viability, usual class: cytotoxic;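 also: NT is the 2HG producing partner of a matched IDH1 knockdown line; potency is read from the fitted curve at half-maximal effect; 0% = DMSO-treated cells and -100% = media-only wells without cells; nearly all actives have a fitted effect of over 55% in size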
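Toxicity toward the 2HG-producing NT line was scored as %Activity, normalised to DMSO and no-cell wells, from CellTiter-Glo luminescence after 48 hours' treatment.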
IL1B secr inh = inflammasome signaling inhibition, IL-1 beta readout. activity change, % at 57.5 µM. THP-1 LPS/ATP IL-1B secretion, AlphaLISA, 16 h; stronger effect = lower value. hit rate 4.7% among 360,000. AID 743279; in the data active = activity change below about -50%; inconclusive = mostly about -30% to -49%
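THP-1 cells pretreated 1 hr with compounds (up to 57.5 uM final), then stimulated with LPS (250 ng/mL final) plus ATP (1.25 mM final); secreted IL-1B measured by AlphaLISA after 16 hr, decreased signal indicating inhibition.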
Numbers without * were called inactive. Unless noted, calls follow the shape of the dose curve; as a rule, active = well fitted curve in the direction sought with a large enough effect; inconclusive = small, poorly fitted or top-dose-only effect, or another doubt; inactive = no such curve, though single readings can be large; an effect the other way counts as inactive or inconclusive. Unless noted, % is scaled to controls: 0 for no effect and ±100 for the full control effect.

Screening CCc1cccc(OCC2Cn3c(nc4c3c(=O)n(C)c(=O)n4C)O2)c1 (stereo not drawn) returned DT40 TDP1 CPT inconclusive, HT1080 IDH1KD tx inconclusive, TDP1 cell noCPT inconclusive, uPA generation -1%, HT1080NT lethal -22% and IL1B secr inh 38.
Screening CCc1cccc(NS(=O)(=O)c2c(C)[nH]c(=O)[nH]c2=O)c1 returned DT40 TDP1 CPT 14%, HT1080 IDH1KD tx 6%, TDP1 cell noCPT 11%, uPA generation -9%, HT1080NT lethal 0% and IL1B secr inh 4.
`CN(C)c1ccc(NC(=O)CSC2=Nc3ccccc3C3=NC(CC(=O)NCc4ccccc4)C(=O)N23)cc1` (stereo not drawn) gave DT40 TDP1 CPT -8% and TDP1 cell noCPT -11%.
Screening CCOc1ccc2nc3cc(N=Nc4ccc(N)nc4N)ccc3c(N)c2c1 returned DT40 TDP1 CPT 5.8µM*, HT1080 IDH1KD tx 19%, TDP1 cell noCPT 2.6µM*, uPA generation 3%, HT1080NT lethal 8% and IL1B secr inh 38.
For CC(C)CCN1C(=O)c2ccccc2C1c1nnnn1C(C)C (stereo not drawn) the results were DT40 TDP1 CPT inconclusive, HT1080 IDH1KD tx 28%, TDP1 cell noCPT inconclusive, HT1080NT lethal 14% and IL1B secr inh 0.
For C[C@](O)(C(=O)Nc1ccc(S(=O)(=O)c2ccccc2)cc1)C(F)(F)F the results were DT40 TDP1 CPT -4% and TDP1 cell noCPT inconclusive.
For Cn1c(=NC(=O)CCl)sc2ccccc21 the results were DT40 TDP1 CPT 2.6µM*, HT1080 IDH1KD tx 6.5µM*, TDP1 cell noCPT 4.1µM*, uPA generation -7%, HT1080NT lethal 5.8µM* and IL1B secr inh -120*.
`Cc1ccc2nc(-c3cccnc3)c(Nc3ccc(C(C)C)cc3)n2c1` gave DT40 TDP1 CPT -25% and TDP1 cell noCPT -5%.
O=Cc1cn(-c2ccccc2)nc1-c1ccncc1 was read as DT40 TDP1 CPT inconclusive, HT1080 IDH1KD tx -16%, TDP1 cell noCPT 23µM*, uPA generation -26%, HT1080NT lethal -23% and IL1B secr inh 5.
COC(=O)C(C)N(C(=O)c1cccc2ccccc12)c1c(C)cccc1C (stereo not drawn) was read as DT40 TDP1 CPT inconclusive, HT1080 IDH1KD tx inconclusive, TDP1 cell noCPT 16µM*, HT1080NT lethal -4% and IL1B secr inh -1.
COc1ccc(S(=O)(=O)c2c(Nc3cccc(C)c3C)sc(C(=O)c3ccccc3)c2N)cc1 was read as DT40 TDP1 CPT 2.9µM* and TDP1 cell noCPT 3.3µM*.
`COc1ccc(NC(=O)COc2ccccc2C(N)=O)cc1S(=O)(=O)N1CCCCC1` gave DT40 TDP1 CPT -10%, HT1080 IDH1KD tx 14%, TDP1 cell noCPT inconclusive, HT1080NT lethal 0% and IL1B secr inh 28.
`CC(=O)c1c(-c2ccccc2)c2cc([N+](=O)[O-])ccc2[nH]c1=O` gave DT40 TDP1 CPT inconclusive, HT1080 IDH1KD tx -4%, TDP1 cell noCPT 15µM*, uPA generation inconclusive, HT1080NT lethal -2% and IL1B secr inh -11.
`CN(C)CCC(=O)C(Cc1ccccc1)c1ccccc1` (stereo not drawn) gave DT40 TDP1 CPT 5.2µM*, HT1080 IDH1KD tx inconclusive, TDP1 cell noCPT 4.6µM*, uPA generation -13%, HT1080NT lethal -39% and IL1B secr inh -99*.
`Cc1cc(C(=O)NCc2nc(-c3ccccc3NC(=O)C3CCCO3)oc2C)nc(C)n1` (stereo not drawn) gave DT40 TDP1 CPT 8% and TDP1 cell noCPT -30%.

Screens: PubChem BioAssay, National Center for Advancing Translational Sciences (NCATS)
